In the library only some 4.2% were active in any assay of this set; here they are far more common.
CCHF vOTU inh = CCHFV vOTU protease inhibitors, primary screen, biochemical, Pep-AMC substrate, fluorescence. Crimean-Congo hemorrhagic fever virus L polyprotein viral ovarian tumor (vOTU) protease …. inhibition, % at 11.5 µM. 370,000 compounds, 0.55% hits. AID 651958, 2012; note: 0% = vehicle wells with enzyme and 100% = no enzyme wells
FBA Mtb inh = Mtb FBA enzyme inhibitors, primary screen, biochemical, fluorescence, strain H37Rv. 360,000 compounds, 2.3% hits. inhibition, % at 1 µM. purified M. tuberculosis FBA, fluorescence read-out; in the data active = inhibition above about 27%;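 note: 0% = vehicle and 100% = reference inhibitor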
Mtb bLac sens = beta-lactam sensitization of Mtb H37Rv, H37Rv; M. tuberculosis H37Rv growth with meropenem, percent inhibition; inhibition, % at 25 µM; 330,000 compounds, 0.27% hits; AID 434955, 2010; call rule not given here;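 note: growth measured after seven days incubation then overnight dye step; 0% = bacteria only wells and 100% = bacteria with antibiotic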
RecA intein inh = Mtb RecA intein splicing inhibitors, primary screen, biochemical, fluorescence, HTS | inhibition, % (test concentration not listed) | Protein RecA (Mycobacterium tuberculosis (strain ATCC 25618 / H37Rv)), P9WHJ3 | cell-free RecA intein splicing | AID 2221, 2009 | 290,000 compounds, 0.75% hits; in the data active = inhibition above about 30%;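 note: 0% = vehicle wells and 100% = reference inhibitor control wells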
Target sequence (P9WHJ3 whole entry, looked up): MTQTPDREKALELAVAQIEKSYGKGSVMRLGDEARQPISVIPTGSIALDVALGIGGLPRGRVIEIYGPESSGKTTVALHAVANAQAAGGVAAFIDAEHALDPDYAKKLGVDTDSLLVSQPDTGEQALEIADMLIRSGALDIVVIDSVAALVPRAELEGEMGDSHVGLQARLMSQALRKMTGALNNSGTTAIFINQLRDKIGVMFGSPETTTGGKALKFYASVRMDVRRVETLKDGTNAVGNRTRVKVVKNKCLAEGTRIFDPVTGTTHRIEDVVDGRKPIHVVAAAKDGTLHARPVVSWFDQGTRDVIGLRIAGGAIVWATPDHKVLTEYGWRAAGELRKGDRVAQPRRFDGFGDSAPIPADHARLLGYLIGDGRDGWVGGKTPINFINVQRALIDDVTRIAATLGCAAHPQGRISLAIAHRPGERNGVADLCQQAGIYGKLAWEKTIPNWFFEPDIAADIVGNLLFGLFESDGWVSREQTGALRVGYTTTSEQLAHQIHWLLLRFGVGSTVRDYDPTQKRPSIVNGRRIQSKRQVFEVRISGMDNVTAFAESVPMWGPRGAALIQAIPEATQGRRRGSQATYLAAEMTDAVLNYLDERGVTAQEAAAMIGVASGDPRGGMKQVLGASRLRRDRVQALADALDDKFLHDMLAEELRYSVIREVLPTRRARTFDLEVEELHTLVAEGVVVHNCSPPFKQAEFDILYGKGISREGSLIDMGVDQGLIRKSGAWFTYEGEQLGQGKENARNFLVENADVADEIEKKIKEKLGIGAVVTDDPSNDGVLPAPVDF
GDH-TPI counter-1 = GDH-TPI coupling enzyme inhibitors, primary screen, artefact control for M. tuberculosis FBA inhibitor project, biochemical, absorbance, full deck; GDH-TPI coupled enzyme counterscreen, NADH absorbance; inhibition, % at 4.8 µM; 360,000 compounds, 1.2% hits; AID 588335, 2011;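 note: 0% = DMSO wells and 100% = wells lacking the enzyme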
Mtb FBA confirm = M. tuberculosis aldolase blockers, biochemical, fluorescence, strain H37Rv, confirmation; inhibition, % at 1 µM; purified M. tuberculosis FBA, fluorescence read-out; shares compounds with FBA Mtb inh; 5,600 compounds, 78% hits; in the data active = inhibition above about 27%;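 note: 0% = vehicle wells and 100% = reference inhibitor wells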
GDH-TPI counter-2 = GDH-TPI coupling enzyme inhibitors, artefact control for M. tuberculosis FBA inhibitor project, biochemical, fluorescence, high throughput; shares compounds with FBA Mtb inh; GDH-TPI coupled enzyme counterscreen; inhibition, % at 1 µM; 5,600 compounds, 81% hits; in the data active = inhibition above about 10%
GDH-TPI dose = GDH-TPI coupling enzyme inhibitors, dose response, artefact control for M. tuberculosis FBA inhibitor project, biochemical, fluorescence, IC50 | shares compounds with FBA Mtb inh | GDH-TPI coupled enzyme assay, artifact counterscreen | IC50, µM | 170 compounds, 79% hits; call rule not given here
Active calls of the source: *; i = inactive; . = no result given; + = active, no number. Cut-off read from the data, not from the text of the source, unless noted: active = inhibition above about 30%; inactive = the rest.

SMILES	CCHF vOTU inh	FBA Mtb inh	Mtb bLac sens	RecA intein inh	GDH-TPI counter-1	Mtb FBA confirm	GDH-TPI counter-2	others
CNc1ccc(-c2ccccc2CO)cn1	-33	51*	.	.	9	45*	27*
COC(=O)[C@]12C[C@H](CC(=O)NCCc3ccccc3OC)C(=O)N(Cc3ccc(Cl)cc3Cl)C1=C[C@H](C1CCCC1)O[C@@H]2C	12	.	.	.	.	.	.
CCCCn1c(N)c(C(=O)OCCOC)c2nc3ccccc3nc21	-59	55*	-2	-232	3	31*	17*
COc1cccc(/C=N/Nc2c(Cl)cncc2Cl)c1O	13	0	2	0	13	.	.
COc1ccc(CCNC(=O)c2cc3c(C)nn(-c4ccccc4)c3s2)cc1OC	3	.	.	.	.	.	.
COc1cc(C2Nc3ccccc3C(=O)N2c2ccccc2)ccc1O (stereo unspecified)	-2	19	-4	0	17	.	.
NC(=O)C1=CN([C@@H]2O[C@H](COP(=O)(O)OP(=O)(O)OC[C@H]3O[C@@H](n4cnc5c(N)ncnc54)[C@H](O)[C@@H]3O)[C@@H](O)[C@H]2O)C=CC1	-2	.	.	.	.	.	.
Cc1nnc(SCC(=O)NC2CCS(=O)(=O)C2)n1Cc1ccccc1 (stereo unspecified)	3	3	-4	2	1	.	.
CC(=O)N1CCN(C(=O)CN2C(=O)CC(C)(C)S(=O)(=O)c3ccccc32)CC1	8	.	.	.	.	.	.
CC(=O)c1cccc(N(CC(=O)NC2CCCCC2)C(=O)CNC(=O)c2cccs2)c1	5	-1	5	3	-6	.	.
COc1ccc(NC(=O)CSc2nnc(-c3n[nH]c4c3CCC4)n2N)cc1	-3	.	.	.	.	.	.
Cn1nc(/C=C/c2ccccc2)ccc1=O	1	31*	-10	1	0	64*	56*
O=C(NNC(=O)c1ccccc1O)c1ccc(Cl)c(S(=O)(=O)N2CCc3ccccc32)c1	10	2	-1	10	17	.	.
Cc1ccc(-c2cc(C(=O)NCC3(N(C)C)CCCCC3)c3ccccc3n2)o1	-34	29*	.	.	26	23	16*
O=C(COc1ccc2c3c(c(=O)oc2c1)CCCC3)NCCCN1CCOCC1	-4	29*	-8	1	23	89*	64*
COc1ccc2[nH]c(C(=O)O)c(CCNC(C)=O)c2c1	0	49*	1	-3	14	125*	106*
Cn1c(-c2cc3ccc(OC(=O)C(C)(C)C)cc3oc2=O)nc2ccccc21	-223	59*	10	-301	33*	3	-3
O=C(C1CCN(S(=O)(=O)c2ccc3[nH]c(=O)oc3c2)CC1)N1CCCN(Cc2ccccc2)CC1	-8	.	.	.	.	.	.
COc1cc(Cn2c3ccc(NC(=S)NCc4ccc(C)cc4)cc3c(=O)n2C)ccc1F	-59	38*	.	.	6	180*	138*
CSc1c(N(C)C)c(=O)c1=S	5	.	.	.	.	.	.
CC(C)c1ccc(C2NC(=O)NC3=C2CCc2ccccc23)cc1 (stereo unspecified)	-22	32*	17	-1	4	63*	35*
N#C/C(=C\c1cccc(Cl)c1)c1n[nH]c(Cn2cncn2)n1	-5	39*	26	0	5	57*	43*
CCOC(=O)Cc1csc(/N=C/c2c(O)n(-c3ccc(C)cc3C)c(=O)c3ccccc23)n1	-9	53*	-1	-18	14	60*	42*
COc1ccccc1CCC(=O)Nc1ccc2c(c1)c(=O)n(C)n2Cc1cccc(C(F)(F)F)c1	-54	94*	.	.	2	+	197*
Cc1cc(NCCc2c[nH]c3ccccc23)ccc1Nc1cccnc1	-22	.	.	.	.	.	.
SMILES	CCHF vOTU inh	FBA Mtb inh	Mtb bLac sens	RecA intein inh	GDH-TPI counter-1	Mtb FBA confirm	GDH-TPI counter-2	others
Cc1cc(NC(=O)c2coc(=O)c(Br)c2)ccc1C(C)C	-25	49*	-1	-5	12	+	+
O=C(O)CCS(=O)(=O)c1nc(-c2cccs2)cc(C(F)(F)F)n1	17	38*	.	25	31*	196*	128*
O=S(=O)(c1ccccc1)n1c(CN2CCOCC2)nc2ccccc21	0	.	.	.	.	.	.
Cc1ccc(CN2CCCCC(NC(=O)c3c(F)cccc3F)C2=O)cc1 (stereo unspecified)	-9	.	.	.	.	.	.
C#CCNC(=O)c1cnn(-c2ccccc2)c1N	3	.	.	.	.	.	.
COc1ccc2oc(=O)c(C(=O)NCc3ccco3)cc2c1	-43	65*	7	-47	20	-2	-5
COc1ccc2c(c1)CNC2CS(=O)(=O)NC1CCCC1 (stereo unspecified)	2	.	.	.	.	.	.
CCC1CCCN1Cn1cnc2c([nH]c3ccc(C)cc32)c1=O (stereo unspecified)	-21	41*	0	1	11	+	+
CC1=CC(C/C(C)=C/COc2ccc3ccc(=O)oc3c2)OC1=O (stereo unspecified)	-37	48*	-4	-4	13	54*	44*
O=C(CN1C(=O)NC2(CCCCC2)C1=O)Oc1ccc2c(C(F)(F)F)cc(=O)oc2c1	-105	31*	-6	i	6	107*	70*
COC(=O)C1CN(Cc2ccc(F)cc2)CCS(=O)(=O)N1Cc1ccc(C(F)(F)F)cc1 (stereo unspecified)	19	.	.	.	.	.	.
COC(=O)[C@@]12CCCCC3=C1N(CCC3)C(=O)[C@H]2CC(=O)NCc1ccccc1	1	.	.	.	.	.	.
O=C(NN1CCOCC1)c1cc(-c2ccccc2)nc2ccccc12	-6	0	-5	-1	8	.	.
O=C(CCn1nnc(-c2cccs2)n1)N1CCCC1	-2	.	.	.	.	.	.
COc1ccc(C2CC(=O)C(c3ccccc3C)=CN2Cc2ccccc2)cc1 (stereo unspecified)	13	.	.	.	.	.	.
COc1ccc(C2CC(c3ccccc3)=NN2S(=O)(=O)c2ccccc2)cc1 (stereo unspecified)	6	2	8	5	5	.	.
